# Compounds with a hit are over-represented: about 21% of the library has one in this group of screens.
# Pf growth 48h: inhibits P. falciparum growth in the first generation, 48 h; P. falciparum luciferase growth in erythrocytes, 48 h; Potency, µM (highest dose often 28.7 µM), for the others: at the top dose activity change, negative = inhibition, most hits filed as inhibitors; hit rate 5.9% among 310,000; AID 504832; further: potency means the concentration at half of the fitted maximal effect; on the % scale 0 is the no-effect control and ±100 the full control effect
#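 Compounds are pin-transferred into medium, infected erythrocytes (2% hematocrit, 0.1% parasitemia final) are added, and plates sit one parasite generation at 37 C in 5% CO2. Detection reagent is then added and luminescence measured.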
# Shiga inhibitor: inhibitors of Shiga toxin in Vero cells; Vero cells, Shiga toxin protein synthesis inhibition reporter; inhibition, % at 38.7 µM; hit rate 9.2% among 290,000; AID 2315; in the data active means inhibition mostly above about 28%, no sharp cut-off; inactive means mostly below about 43%; further: 0% is about no effect
# SARS PLpro yeast: blocks SARS-CoV papain-like protease in a yeast assay. S. cerevisiae expressing SARS-CoV PLpro, growth rescue. Potency, µM (doses to about 32.9 µM), for inactives: top-dose activity, positive = growth rescue, most hits filed as activators. hit rate 0.19% among 330,000; calls by dose curve; further: potency means the concentration at half of the fitted maximal effect; 0% is about no effect; nearly all actives have a fitted effect of over 55% in size
# CHX counter: counter-screen hit for Shiga toxin inhibitors, cycloheximide. hit rate 12% among 300,000. cell reporter, cycloheximide protein synthesis inhibition counterscreen. max response, %; in the data active means max response mostly above about 13%, no sharp cut-off; inactive means mostly below about 14%; further: read at 38.3 µM for the half of the compounds with a filed dose; 0% is about no effect
# Pf growth 96h: P. falciparum growth inhibition at 96 hour, primary screen for plastid delayed-death inhibitors | hit rate 6.9% among 320,000 | Potency, µM (doses to about 28.7 µM), without a hit: top-dose activity change, negative = inhibition, most hits filed as inhibitors | AID 504834 | P. falciparum luciferase reporter growth, 96 h; further: potency means the concentration at half of the fitted maximal effect; on the % scale 0 is the no-effect control and ±100 the full control effect
#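 Parasite growth measured via integrated firefly luciferase reporter in P. falciparum. Infected erythrocytes at 2% hematocrit, 0.05% parasitemia final were treated 96 hours at 37 C under 5% CO2, and luminescence was read.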
# NS1 function inh: influenza NS1 inhibition | Potency, µM (series often up to 46.1 µM), for inactives: top-dose activity, positive = more growth | hit rate 0.4% among 270,000 | AID 2326; calls by dose curve; further: potency means the concentration at half of the fitted maximal effect; actives are rising curves; nearly all actives have a fitted effect of over 50% in size
#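 A cell-based growth assay was used: compounds that relieve NS1-induced slow growth of budding yeast raise OD600. Assay medium was yeast nitrogen base with ammonium sulphate and -URA supplement, pH 6.0, with 2% galactose.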
# Numbers without * were called inactive; i = inactive; ? = inconclusive; · = no result shown; [ ] = another dose, or the depositor's remark. Unless noted, the call rests on the fitted dose curve; in most records, active means well fitted inhibition curve with a large enough effect; inconclusive means small, poorly fitted or top-dose-only effect, or another doubt; inactive means no such curve, though single readings can be large or run the other way.
SMILES,Pf growth 48h,Shiga inhibitor,SARS PLpro yeast,CHX counter,Pf growth 96h,NS1 function inh
CC[C@H](C)[C@H](NC(=O)[C@H](N)Cc1ccc(O)cc1)C(=O)N[C@@H](CC(N)=O)C(=O)N[C@@H](CC(C)C)C(=O)N[C@H](C(=O)N[C@@H](C(=O)N[C@@H](CCCN=C(N)N)C(=O)N[C@@H](CCC(N)=O)C(=O)N[C@@H](CCCN=C(N)N)C(=O)N[C@H](Cc1ccc(O)cc1)C(N)=O)[C@@H](C)O)[C@@H](C)CC,·,-6.0,·,-3.5,·,·
c1ccc(CCc2nn3c(-c4ccncc4)nnc3s2)cc1,?,18.0,-6.7%,6.0,-8.7%,-34.3%
CS(=O)(=O)Nc1cccc(C2=NN(S(=O)(=O)c3ccccc3)C(c3ccco3)C2)c1 (stereo not drawn),-25.8%,36.7,1.7%,16.4*,-0.9%,·
CC1CCN(CCC(=O)N2CCCc3c2c(=O)oc2ccc(O)cc32)CC1,?,-3.8,0.3%,-4.3,-4.5%,-5.7%
Nn1c(-c2ccc(O)cc2)nnc1-c1ccc(O)cc1,96.6%,3.0,1.2%,-3.0,1.3%,0.9%
COc1ccc(N2CCN(C(=O)CCCn3c(=O)c4cccn4c4cccnc43)CC2)cc1,11.7µM*,14.5,-2.9%,0.3,43.1%,12.4%
CC(C)(C)c1ccc(-c2nc3cc(N)ccc3o2)cc1,253.3%,94.4*,-13.1%,50.9*,?,-0.7%
COc1ccc(/C=C/c2nnc(NC(C)=O)s2)cc1,276.3%,72.3*,-0.7%,35.2*,-36.1%,-4.2%
Cc1ccccc1-n1sc2cc(F)ccc2c1=O,?,41.0,-22.5%,19.1,33.3%,·
CC1CCCN(c2nc(NCc3ccco3)nc(N)c2[N+](=O)[O-])C1 (stereo not drawn),-22.1%,0.5,-20.3%,3.0,?,-13.3%
CC(C)=NNc1nc(-c2ccccc2)cs1,34.7%,65.9,-37.4%,22.2*,111.4%,?
O=C(N/N=C/c1cccnc1)c1cccc(Cl)c1,28.2%,33.0*,-3.2%,27.6*,26.3%,-1.1%
C=CC[C@H](CC(=O)N(CCO)Cc1ccccc1)C(=O)NC[C@H](OC(=O)[C@@H](CC=C)Cc1ccc(F)cc1)c1ccccc1,·,·,-37.5%,·,·,·
O=C(/C=C/c1ccccc1Cl)c1cccnc1,·,2.8,-42.6%,5.5,66.4%,-196.3%
Cc1ccc(C(=O)Nc2nccs2)s1,131.0%,92.4*,-1.1%,59.1*,80.3%,-4.8%
O=C(O)c1ccc2c(c1)C(=O)N([C@]1(C(=O)O)C[C@H]1c1ccccc1)C2=O,?,-1.3,-0.3%,-3.6,15.9%,·
O=C(O)CCC(=O)Nc1ccc(C(=O)OCC(=O)c2ccc(Cl)cc2)cc1,87.6%,79.2,0.1%,15.1*,0.4%,-1.6%
CCCn1c(NC(=O)c2ccco2)nc2ccccc21,?,-13.1,-7.0%,10.2,43.4%,-14.9%
COc1ccc(N2CCN(c3oc(COc4ccc(Cl)cc4)nc3C#N)CC2)cc1,?,-1.6,-11.2%,8.1,?,14.1%
COc1ccc(C(=O)OCc2c(F)cccc2Cl)cc1S(=O)(=O)N1CCOCC1,?,·,1.1%,·,?,·
Cc1cc(C(F)(F)F)nc(-n2cc(-c3cccc(N)c3)nn2)n1,5.0%,-4.0,-1.7%,-1.1,?,-0.1%
O=C(CN1C(=O)c2cccc3cccc1c23)Nc1ccc(S(=O)(=O)N2CCOCC2)cc1,?,-11.1,-0.6%,-2.9,·,-45.8%
COC(=O)c1cc(OC)c(OC)cc1NC(=O)c1cc(C)on1,·,·,·,·,·,18.8%
CC(C)(C)C(=O)Nc1nnc(SCC(=O)NCc2ccco2)s1,5.1%,-4.5,-19.2%,-1.4,1.3%,-3.0%
COc1ccc(S(=O)(=O)n2oc(=O)cc2-c2ccccc2)cc1,12.6%,17.9,-2.0%,7.9,·,2.3%
SMILES,Pf growth 48h,Shiga inhibitor,SARS PLpro yeast,CHX counter,Pf growth 96h,NS1 function inh
COc1ccccc1C1(CC(=O)N2CCCCC2)CCOC(C(C)C)C1 (stereo not drawn),·,-6.9,-0.2%,-5.1,14.7µM*,-0.2%
Cc1ccc([N+](=O)[O-])cc1-c1[nH]c(-c2ccc(O)c(O)c2)nc1-c1ccccc1,·,0.8,22.7%,-4.4,19.8%,23.6%
COc1cc(OC)c(OC)cc1CNC(=O)c1ccc(S(=O)(=O)N2CCCCC2)cc1,9.28µM*,·,0.5%,·,5.22µM*,·
COc1cc(C(=O)O)ccc1O,10.0%,-14.4,7.7%,-4.3,-5.2%,8.6%
O=C1OC2(CCCCC2)CC2=C1C1O[C@](CCCCN3C(=O)c4ccccc4C3=O)(Cc3ccccc31)O2,1.51µM*,i,0.9%[6.58 µM],-5.1,?,-1.0%
Cc1ccc(S(=O)(=O)NN2Cc3ccccc3C2=N)cc1,8.9%,-7.2,1.7%,0.9,22.9%,·
CC(=N/O)/C(C)=N\NC(=O)c1ccccn1,?,56.3,-6.3%,14.4,-6.9%,·

# Bioassay records from PubChem BioAssay.
